For 20 compounds, viability and Potency results are on record in PubChem BioAssay (NCATS).

Each structure is given as a SMILES string. Results filed as inconclusive are left out. Values without a mark were called inactive. Activity calls are given as the source filed them. The call rests on the fitted dose curve; in most records, active means well fitted curve in the direction sought with a large enough effect; inconclusive means small, poorly fitted or top-dose-only effect, or another doubt; inactive means no such curve, though single readings can be large; an effect the other way counts as inactive or inconclusive.

A short description of experiment [1]: BET inhibitor-based combinations targeting novel dependencies in MECOM-rearranged (r) AML: SET-2 cell line (AID 2202231). Further: nearly all actives have a fitted effect of over 35% in size.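 On viability: plate controls were DMSO treated cells for no effect and wells without cells for full effect.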 As to conditions: SET-2 AML cells viability, CellTiter-Glo luminescence, 48 h; viability: hits give low values, concentration not given here. A digest of the protocol:
(§1)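 A 48 hr incubation preceded viability reading by CellTiter-Glo, with 15 min room-temperature development. Dose series had 11 points; normalization used DMSO and empty wells; AUC was computed and mean-centered per line as Z-AUC.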

A short description of experiment [2]: BET inhibitor-based combinations targeting novel dependencies in MECOM-rearranged (r) AML: OCI-AML3 cell line (AID 2202232). Further: nearly all actives have a fitted effect of over 35% in size. As to conditions: Potency: OCI-AML3 viability. A digest of the protocol: as §1
Experiment [3] in a line: BET inhibitor-based combinations targeting novel dependencies in MECOM-rearranged (r) AML: MV-4-11 cell line (AID 2202233). Further: nearly all actives have a fitted effect of over 45% in size. A digest of the protocol: (§2)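 Each compound is tested in an 11-point concentration series against 500 seeded cells/well for 48 hr. The luminescent viability signal is normalized to DMSO and blank wells, then reduced to AUC and a cell-line-centred Z-AUC.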

Experiment [4] can be described thus: BET inhibitor-based combinations targeting novel dependencies in MECOM-rearranged (r) AML: HNT-34 cell line (AID 2202234). Further: nearly all actives have a fitted effect of over 35% in size. A digest of the protocol:
as §2

Experiment [5] can be described thus: BET inhibitor-based combinations targeting novel dependencies in MECOM-rearranged (r) AML: AML-194 cell line (AID 2202237; further: nearly all actives have a fitted effect of over 40% in size). A digest of the protocol: as §1
A short description of experiment [6]: BET inhibitor-based combinations targeting novel dependencies in MECOM-rearranged (r) AML: AML-191 cell line (AID 2202236; further: nearly all actives have a fitted effect of over 35% in size). The procedure, abridged:
as §1
Potency means the concentration at half of the fitted maximal effect.

For the compound `CC(C)C(=O)OCC(=O)[C@@]12O[C@H](C3CCCCC3)O[C@@H]1C[C@H]1[C@@H]3CCC4=CC(=O)C=C[C@]4(C)[C@H]3[C@@H](O)C[C@@]12C`, the viability – broadly, a read-out of living cells in per cent, often relative to untreated cells – in experiment [1] was 102%. Also, the Potency in experiment [2] was 14.8 µM (active); in experiment [3], 23.5 µM (active); in experiment [4], 20.9 µM (active); in experiment [5], 16.6 µM (active).

On to `C[C@]12CCC3[C@@H](CC[C@H]4NC(=O)C=C[C@]34C)[C@@H]1CC[C@@H]2C(=O)Nc1cc(C(F)(F)F)ccc1C(F)(F)F` (stereo partly specified), for which the viability in experiment [1] was 118%. The Potency entry in experiment [2], in experiment [3], in experiment [4], in experiment [6] and in experiment [5] was “inactive” in each case.

`CC(C)(C)NC(=O)c1cncn1C1CCN(c2ccc(-c3nnc(C(F)(F)F)o3)cn2)CC1`: the Potency in experiment [1] was 16.6 µM (active); in experiment [2], 1.05 µM (active); in experiment [3], 5.25 µM (active); in experiment [4] it was 4.68 µM (active); in experiment [6], 13.2 µM (active).

With `C[C@H](CCC(=O)O)[C@H]1CC[C@H]2[C@@H]3[C@H](O)C[C@@H]4C[C@H](O)CC[C@]4(C)[C@H]3CC[C@]12C`, in experiment [1], the viability was 104%. Moreover, the Potency result in experiment [2], in experiment [3], in experiment [4], in experiment [6] and in experiment [5] was “inactive” each time.

On to `CN1CCCN(C(=O)c2cccc(-c3ccc(/C=C4/C(=O)Nc5ccc(Cl)cc54)o3)c2)CC1`, for which the Potency is 20.9 µM (active) in experiment [1]; 6.61 µM (active) in experiment [2]; 0.662 µM (active) in experiment [3]; 2.63 µM (active) in experiment [4]; 2.95 µM (active) in experiment [6]; 1.86 µM (active) in experiment [5].

For `CC1(C)CC[C@]2(C(=O)O)CC[C@]3(C)C(=CC[C@@H]4[C@@]5(C)C[C@@H](O)[C@H](O)C(C)(C)[C@@H]5CC[C@]43C)[C@@H]2C1`, in experiment [1], the viability is 102%. Moreover, the Potency result in experiment [2], in experiment [3], in experiment [4], in experiment [6] and in experiment [5] was “inactive” throughout.

On to `O=C(C[C@@H]1C/C=C\CCC(=O)O[C@H](c2ccccc2)CNC1=O)NCc1ccc(Cl)cc1`, for which the viability in experiment [1] is 117%. The Potency result in experiment [2], in experiment [3], in experiment [4], in experiment [6] and in experiment [5] was “inactive” throughout.

With `COc1ccnc2[nH]cc(C(=O)C(=O)N3CCN(C(=O)c4ccccc4)C[C@H]3C)c12`, the viability in experiment [1] is 113%. The Potency entry in experiment [2], in experiment [3], in experiment [4], in experiment [6] and in experiment [5] was “inactive” throughout.

Take `CC1(C(=O)O)CCC2(C)CCC3(C)C(=CC(=O)C4C5(C)CCC(OC6OC(C(=O)O)C(O)C(O)C6OC6OC(C(=O)O)C(O)C(O)C6O)C(C)(C)C5CCC43C)C2C1` (stereo unspecified): the viability in experiment [1] is 124%. Besides, the Potency result in experiment [2], in experiment [3], in experiment [4], in experiment [6] and in experiment [5] was “inactive” in each case.

For `O=C(O)CNC(=O)c1nc(Cl)c2ccccc2c1O`, in experiment [1], the viability was 122%. Moreover, the Potency entry in experiment [2], in experiment [3], in experiment [4] and in experiment [5] was “inactive” in each case.

For `COc1cc2c(NC3CCN(C)CC3)nc(N3CCCN(C)CC3)nc2cc1OCCCN(C)C`, in experiment [1], the viability is 112%. The Potency result in experiment [2], in experiment [3], in experiment [4], in experiment [6] and in experiment [5] was “inactive” throughout.

Take `CCO[C@@H]1OC(=O)C[C@@H]1NC(=O)[C@@H]1CCCN2C(=O)CC[C@H](NC(=O)c3nccc4ccccc34)C(=O)N12`: the viability in experiment [1] is 125%. The Potency entry in experiment [2], in experiment [3], in experiment [4], in experiment [6] and in experiment [5] was “inactive” throughout.

With `Cc1cc(O[C@@H](CCC(F)(F)F)c2ccc(C(=O)NCCC(=O)O)cc2)cc(C)c1-c1ccc(C(C)(C)C)cc1`, the Potency in experiment [1] was 20.9 µM (active); in experiment [2], 20.9 µM (active); in experiment [3] it was 18.6 µM (active); in experiment [4] it was 20.9 µM (active); in experiment [6], 16.6 µM (active); in experiment [5], 26.3 µM (active).

As for `OC[C@H]1O[C@@H](S[C@@H]2O[C@H](CO)[C@H](O)[C@H](n3cc(-c4cccc(F)c4)nn3)[C@H]2O)[C@H](O)[C@@H](n2cc(-c3cccc(F)c3)nn2)[C@H]1O`, the viability in experiment [1] was 115%. The Potency result in experiment [2], in experiment [3], in experiment [4], in experiment [6] and in experiment [5] was “inactive” in each case.

On to `C[C@@H](O)[C@@H]1NC(=O)[C@H](CCCCN)NC(=O)[C@@H](Cc2c[nH]c3ccccc23)NC(=O)[C@H](Cc2ccccc2)NC(=O)[C@@H](NC(=O)[C@H](N)Cc2ccccc2)CSSC[C@@H](C(=O)N[C@H](CO)[C@@H](C)O)NC1=O`, for which, in experiment [1], the viability is 114%. The Potency result in experiment [2], in experiment [3], in experiment [4], in experiment [6] and in experiment [5] was “inactive” throughout.

Regarding `COc1ccc(S(=O)(=O)N[C@@H](CNc2nc(C)nc(N3CCC(c4ccc5c(n4)NCCC5)CC3)c2C)C(=O)O)cc1`, the viability in experiment [1] is 111%. Further, the Potency result in experiment [2], in experiment [3], in experiment [4], in experiment [6] and in experiment [5] was “inactive” throughout.

In the case of `O=C(O)c1cccnc1`, in experiment [1], the viability was 118%. Besides, the Potency result in experiment [2], in experiment [3], in experiment [4], in experiment [6] and in experiment [5] was “inactive” in each case.

Take `CC(C)C[C@H](NC(=O)[C@H](Cc1ccccc1)NC(=O)OCc1ccccc1)C(=O)C=O`: the viability in experiment [1] was 114%. The Potency entry in experiment [2], in experiment [3], in experiment [4] and in experiment [5] was “inactive” throughout. Besides, the Potency in experiment [6] is 26.3 µM (active).

In the case of `COc1nnc2ccc(N3CCC(c4ccc(OCCN5CCN(C)C(=O)[C@H]5C)cc4)CC3)nn12`, the Potency is 0.148 µM (active) in experiment [1]; 0.0417 µM (active) in experiment [2]; 0.059 µM (active) in experiment [3]; 0.105 µM (active) in experiment [4]; 0.0833 µM (active) in experiment [6].

On to `CCN1CCN(Cc2ccc(-c3cc4c(N[C@H](C)c5ccccc5)ncnc4[nH]3)cc2)CC1`, for which the Potency was 23.5 µM (active) in experiment [1]; 20.9 µM (active) in experiment [2]; 2.63 µM (active) in experiment [3]; 2.63 µM (active) in experiment [4]; 18.6 µM (active) in experiment [6]; 26.3 µM (active) in experiment [5].
